Measured values taken from PubChem BioAssay (NCATS).
Results filed as inconclusive are left out. Unmarked numbers belong to inactive results. Calls follow the shape of the dose curve; as a rule, active = well fitted inhibition curve with a large enough effect; inconclusive = small, poorly fitted or top-dose-only effect; inactive = no such curve, though single readings can be large or run the other way.

Test: qHTS assay for measurement of the activity of small molecule inhibitors on Zika virus induced Caspase-3 activity in human iPSC derived neural progenitor cells (hNPCs) (AID 1224857); also: % of control where 0% means no effect; nearly all actives have a fitted effect of over 65% in size
Conditions: hNPCs ZIKV-induced caspase-3/7, Caspase-Glo luminescence, 6 h; series mostly up to 45.7 µM; activity change, negative = inhibition: at the top concentration
Summary of the method: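 hNPCs seeded 350 cells/well, cultured 16–20 h; compounds added 1 h before ZIKV (2 FFU/cell), 37 C 6 h. Caspase-Glo 3/7 luminescence after 30 min RT; % inhibition from induction scaled to uninfected (0%) and infected (100%) wells.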

Compound	activity change, negative = inhibition [%]
O=C(O)c1cc(=O)c2ccccc2[nH]1	25
COc1ccc(-c2cc(=O)c3c(O)c(OC)c(OC)cc3o2)cc1O	1.83
NCCCS(=O)(=O)O	-1.41
OC[C@H]1O[C@@H](n2cnc3c(NC4CCCCC4)ncnc32)[C@H](O)[C@@H]1O	-11.2
CNC(=O)[C@H]1O[C@@H](n2cnc3c(NCc4cccc(I)c4)ncnc32)[C@H](O)C1O (stereo partly specified)	33
N[C@@H](CC(=O)O)C(=O)O	15.3
CC[C@@H](C)[C@H]1O[C@]2(CC[C@@H]1C)C[C@@H]1C[C@@H](C/C=C(\C)[C@@H](O[C@H]3C[C@H](OC)[C@@H](O[C@H]4C[C@H](OC)[C@@H](O)[C@H](C)O4)[C@H](C)O3)[C@@H](C)/C=C/C=C3\CO[C@@H]4[C@H](O)C(C)=C[C@@H](C(=O)O1)[C@]34O)O2	335
CCCCCCCCCCCCCCCCCCN(CCCCCCCCCCCCCCCCCC)CCCN(CCO)CCO	1.03
Fc1cccc(/C=N/N=C/c2cccc(F)c2)c1	-15.1
CN1CCc2ccccc2Cc2[nH]c3ccccc3c2CC1	71
O=C(NOCC1CC1)c1cc(Br)c(F)c(F)c1Nc1ccc(I)cc1Cl	32.6
Cn1c(=O)c2[nH]c(-c3ccccc3)nc2n(C)c1=O	23.2
CCCCCCCCCCCCCCCC(=O)OC(CC(=O)O)C[N+](C)(C)C (stereo unspecified)	-9.8
OC[C@H]1O[C@@H](n2cnc3c(NC4CCCC4)ncnc32)[C@H](O)C1O (stereo partly specified)	-1.3
O=C1NC(=O)c2c1c(-c1ccccc1)cc1[nH]c3ccc(O)cc3c21	82.8
CNC(=O)[C@H]1O[C@@H](n2cnc3c(NCc4ccc(N)cc4)ncnc32)[C@H](O)C1O (stereo partly specified)	-7.82
